Data from publication PMC5540273 (PLoS ONE, 2017).
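Further: KINOMEscan kinase panel screen.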

Each compound was assayed on ABL1-phosphorylated. Details: concentration: 1 μM, replicates: in singlicate; n = 1.
With COc1cc(Nc2nccc(N3CCC(NC(=O)C4COc5ccccc5O4)C3)n2)cc(OC)c1OC (stereo not shown) [GSK1379761] the “%Inh” value was 0%.
For Cc1c(Cn2c(C)nn3c(=O)cc(N4CCO[C@H](C)C4)nc23)cccc1C(F)(F)F [GSK2373690], the “%Inh” value was 2%.
In the case of COc1cc2ncn(-c3cc(OCc4ccncc4Br)c(C(N)=O)s3)c2cc1OC [GW854278], the “%Inh” value is reported as 0%.
In the case of CCc1ccc(-c2ccc3c(c2)-c2nn(C)cc2S(=O)(=O)N3C)cc1, the “%Inh” value is reported as 0%.
For C[C@@H]1CC[C@H](C(=O)NC2CCCCC2)CN1c1cc(-c2ccc3c(N)n[nH]c3c2)nc(N)n1 [GSK2291363], the “%Inh” value was 0%.
For CCC(=O)c1c(-c2ccccc2)c2cc(Cl)ccc2c(=O)n1Cc1cc(S(C)(=O)=O)n(CCC(C)(C)O)n1, the “%Inh” value was 3%.
In the case of Cl.c1ccc(Cn2cnc3cc(Nc4ncnc5ccccc45)ccc32)cc1 [GW272142], the “%Inh” value is reported as 0%.
For FC(F)(F)c1ccc(-c2ncn(CCCN3CCOCC3)c2-c2ccncc2)cc1 [SB-217780], the “%Inh” value was 0%.
With O=C1NC(=O)C(c2ccccc2)=C1Nc1cccc(O)c1 [SB-390534] the “%Inh” value was 5%.
With COC(=O)c1c(-c2ccccc2)c2cc(C)ccc2c(=O)n1Cc1ccccc1 the “%Inh” value was 0%.
COc1cc2nccc(Nc3cccc(Oc4ccccc4)c3)c2cc1OC.Cl [GW284543] was tested, and the “%Inh” value was 0%.
For CN1C(=O)C(Nc2cc(Cl)c(O)c(Cl)c2)=C(c2ccc(Cl)cc2)C1=O [SB-404321], the “%Inh” value was 0%.
COc1ccc(-c2cc3c(C)nc(N)nc3n([C@H]3CC[C@H](OCCO)CC3)c2=O)cn1 was tested, and the “%Inh” value was 0%.
With COc1cccc(C2=C(Nc3cccc(C(=O)O)c3)C(=O)NC2=O)c1 [SB-390770] the “%Inh” value was 0%.
COc1ccc(-c2coc3ccc(-c4nnc(SCc5cccc(C#N)c5)o4)cc23)cc1 was tested, and the “%Inh” value was 0%.
For Nc1n[nH]c2nnc(-c3ccccc3)c(-c3ccccc3)c12 [GW554060], the “%Inh” value was 0%.
For Nc1ncnc2c1ncn2-c1ccc(Cl)cc1 [AH2635], the “%Inh” value was 0%.
For Nc1nccc2scc(-c3ccc4c(c3)CCN4C(=O)Cc3ccccc3)c12 [GSK2576924], the “%Inh” value was 0%.
For CCS(=O)(=O)c1ccc(OC)c(Nc2ncc(-c3ccc(F)cc3)o2)c1.Cl [GW591947], the “%Inh” value was 0%.
For CCC(=O)c1c(-c2ccccc2)c2cc(Cl)ccc2c(=O)n1Cc1cc(S(C)(=O)=O)n(CC(F)F)n1, the “%Inh” value was 2%.
With Fc1cccc(CSc2nnc(-c3ccc4c(c3)CCO4)o2)c1 the “%Inh” value was 7%.
In the case of CCC(=O)c1c(-c2ccccc2)c2cc(Cl)ccc2c(=O)n1Cc1cc(C(=O)NC2CC2)n(C)n1, the “%Inh” value is reported as 0%.
In the case of O=C(NCc1cccs1)c1cc(C(=O)c2c(Cl)cccc2Cl)c[nH]1 [GW823670], the “%Inh” value is reported as 27%.
In the case of Cc1nc(N(C)[C@H]2CN(C(=O)CC#N)CC[C@H]2C)c2cc[nH]c2n1, the “%Inh” value is reported as 2%.
Cc1ccc(Oc2ccc(Nc3ncnc4cc[nH]c34)cc2C)cn1 was tested, and the “%Inh” value was 0%.
For COc1cccc(C2=C(N(C)c3ccccc3)C(=O)NC2=O)c1 [SB-334865], the “%Inh” value was 3%.
For CCS(=O)c1ccc(-c2coc3ccc(-c4nnc(C)o4)cc23)cc1 (stereo not shown), the “%Inh” value was 0%.
For Cc1nnc(-c2ccc3ncn(-c4ccc(S(C)=O)cc4)c3c2)o1 (stereo not shown), the “%Inh” value was 0%.
In the case of O=c1cc(N2CCOCC2)nc2n(Cc3ccc(F)c(Cl)c3)ccn12 [GSK2297099], the “%Inh” value is reported as 0%.
In the case of COc1cc2ncn(-c3cc(OCCCc4ccccc4)c(C(N)=O)s3)c2cc1OC [GSK205189], the “%Inh” value is reported as 0%.
In the case of COc1cc(Nc2nccc(N3CCC(NC(=O)C(C)c4ccc(Cl)cc4)C3)n2)cc(OC)c1OC (stereo not shown) [GSK1379757], the “%Inh” value is reported as 0%.
For CCCNC(=O)Nc1ccc(Oc2ncnc3ccn(C)c23)cc1, the “%Inh” value was 6%.
For COc1cccc(-n2cnc3c(N)ncnc32)c1 [SKF-97416], the “%Inh” value was 46%.
With CC(C)(C)c1ccc(C(=O)Nc2cn3cc(-c4ccccc4)ccc3n2)cc1 the “%Inh” value was 55%.
For CCC(=O)c1c(-c2ccccc2)c2cc(Cl)ccc2c(=O)n1Cc1ccc(C(=O)O)cc1, the “%Inh” value was 0%.
In the case of Cc1cc(Nc2nc(-c3cccc(C)n3)nc3ccccc23)ccn1 [GW872411], the “%Inh” value is reported as 13%.
With COc1cc(Nc2ccnc3ccc(C(F)(F)F)cc23)cc(OC)c1OC [GW577382] the “%Inh” value was 19%.
